# Like-named read-outs stand apart in the source and are kept apart here.
# How the values were obtained:
# FGFR4 = settings: concentration: 1 μM, replicates: in singlicate; n = 1
# FGR = settings: concentration: 1 μM, replicates: in singlicate; n = 1
# FLT1 = settings: concentration: 1 μM, replicates: in singlicate; n = 1
# FLT3-autoinhibited = settings: concentration: 1 μM, replicates: in singlicate; n = 1
# FLT3 = settings: concentration: 1 μM, replicates: in singlicate; n = 1
# FLT4 = settings: concentration: 1 μM, replicates: in singlicate; n = 1
# FRK = settings: concentration: 1 μM, replicates: in singlicate; n = 1
# FYN = settings: concentration: 1 μM, replicates: in singlicate; n = 1
# GAK = settings: concentration: 1 μM, replicates: in singlicate; n = 1
# GCN2(Kin.Dom.2,S808G) = test system: T1, GCN2(Kin.Dom.2,S808G); settings: concentration: 1 μM, replicates: in singlicate; n = 1
# T1 construct: gene EIF2AK4
# GRK1 = settings: concentration: 1 μM, replicates: in singlicate; n = 1
# GRK2 = test system: T2, GRK2; settings: concentration: 1 μM, replicates: in singlicate; n = 1
# T2 construct: gene ADRBK1
# GRK3 = test system: T3, GRK3; settings: concentration: 1 μM, replicates: in singlicate; n = 1
# T3 construct: gene ADRBK2
# GRK4 = settings: concentration: 1 μM, replicates: in singlicate; n = 1
# GRK7 = settings: concentration: 1 μM, replicates: in singlicate; n = 1
# GSK3A = settings: concentration: 1 μM, replicates: in singlicate; n = 1
# GSK3B = settings: n = 1
# HASPIN = test system: T4, HASPIN; settings: concentration: 1 μM, replicates: in singlicate; n = 1
# T4 construct: gene GSG2
# HCK = settings: concentration: 1 μM, replicates: in singlicate; n = 1
# HIPK1 = settings: concentration: 1 μM, replicates: in singlicate; n = 1
# [1] = concentration: 1 μM, replicates: in singlicate
# 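Also: KINOMEscan kinase panel screen.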
structure (smiles),measurement,setting,value
CSc1ccc(NC2=C(c3ccccc3Cl)C(=O)NC2=O)cc1 [SB-342411],%Inh,FGFR4,16%
same,%Inh,FGR,14%
same,%Inh,FLT1,6%
same,%Inh,FLT3-autoinhibited,0%
same,%Inh,FLT3,0%
same,%Inh,FLT4,1%
same,%Inh,FRK,9%
same,%Inh,FYN,0%
same,%Inh,GAK,14%
same,%Inh,"GCN2(Kin.Dom.2,S808G)",0%
same,%Inh,GRK1,0%
same,%Inh,GRK2,0%
same,%Inh,GRK3,0%
same,%Inh,GRK4,3%
same,%Inh,GRK7,0%
same,%Inh,GSK3A,81%
same,%Inh,GSK3B; 1 µM,29%
same,%Inh,HASPIN,0%
same,%Inh,HCK,0%
same,%Inh,HIPK1,8%
Cl.Cl.c1ccc(-c2cc3ccncc3cc2OC2CCNCC2)cc1 [GSK1122999],%Inh,FGFR4,30%
same,%Inh,FGR,23%
same,%Inh,FLT1,28%
same,%Inh,FLT3-autoinhibited,0%
same,%Inh,FLT3,4%
same,%Inh,FLT4,22%
same,%Inh,FRK,0%
same,%Inh,FYN,44%
same,%Inh,GAK,12%
same,%Inh,"GCN2(Kin.Dom.2,S808G)",11%
same,%Inh,GRK1,0%
same,%Inh,GRK2,0%
same,%Inh,GRK3,0%
same,%Inh,GRK4,9%
same,%Inh,GRK7,10%
same,%Inh,GSK3A,21%
same,%Inh,GSK3B; [1],18%
same,%Inh,HASPIN,89%
same,%Inh,HCK,0%
same,%Inh,HIPK1,5%
Fc1cccc(COc2ccc(Nc3ncnc4cc[nH]c34)cc2Cl)c1,%Inh,FGFR4,11%
same,%Inh,FGR,18%
same,%Inh,FLT1,6%
same,%Inh,FLT3-autoinhibited,16%
same,%Inh,FLT3,0%
same,%Inh,FLT4,0%
same,%Inh,FRK,21%
same,%Inh,FYN,13%
same,%Inh,GAK,14%
same,%Inh,"GCN2(Kin.Dom.2,S808G)",0%
same,%Inh,GRK1,22%
same,%Inh,GRK2,20%
same,%Inh,GRK3,3%
same,%Inh,GRK4,35%
same,%Inh,GRK7,23%
same,%Inh,GSK3A,12%
same,%Inh,GSK3B; [1],8%
same,%Inh,HASPIN,0%
same,%Inh,HCK,24%
same,%Inh,HIPK1,27%
O=C(CCO)NCCn1ccc2ncnc(Nc3ccc(Oc4cccc(C(F)(F)F)c4)c(Cl)c3)c21,%Inh,FGFR4,0%
same,%Inh,FGR,5%
same,%Inh,FLT1,0%
same,%Inh,FLT3-autoinhibited,0%
same,%Inh,FLT3,0%
same,%Inh,FLT4,0%
same,%Inh,FRK,0%
same,%Inh,FYN,0%
same,%Inh,GAK,0%
same,%Inh,"GCN2(Kin.Dom.2,S808G)",0%
same,%Inh,GRK1,13%
same,%Inh,GRK2,0%
same,%Inh,GRK3,0%
same,%Inh,GRK4,0%
same,%Inh,GRK7,0%
same,%Inh,GSK3A,6%
same,%Inh,GSK3B; [1],0%
same,%Inh,HASPIN,0%
same,%Inh,HCK,36%
same,%Inh,HIPK1,19%
COc1ccc(-c2oc3ncnc(N)c3c2-c2ccc(OC)cc2)cc1 [SB-589132],%Inh,FGFR4,3%
same,%Inh,FGR,43%
same,%Inh,FLT1,21%
same,%Inh,FLT3-autoinhibited,18%
same,%Inh,FLT3,13%
same,%Inh,FLT4,12%
same,%Inh,FRK,17%
same,%Inh,FYN,46%
same,%Inh,GAK,48%
same,%Inh,"GCN2(Kin.Dom.2,S808G)",41%
same,%Inh,GRK1,0%
same,%Inh,GRK2,0%
same,%Inh,GRK3,70%
same,%Inh,GRK4,9%
same,%Inh,GRK7,0%
same,%Inh,GSK3A,15%
same,%Inh,GSK3B; [1],0%
same,%Inh,HASPIN,64%
same,%Inh,HCK,14%
same,%Inh,HIPK1,0%

# From PMC5540273 (PLoS ONE, 2017)
